According to PubChem BioAssay (NCATS):
Results filed as inconclusive are left out. Active and inactive are the calls of the source. Calls follow the shape of the dose curve; as a rule, active = well fitted curve in the direction sought with a large enough effect; inconclusive = small, poorly fitted or top-dose-only effect, or another doubt; inactive = no such curve, though single readings can be large; an effect the other way counts as inactive or inconclusive. Bridge positions count the residues as written; N and C are the ends. Square brackets hold non-standard residues; d marks the D form. Side chains are listed from the residue outwards. Peptide text beside a SMILES is read from it. * marks the point of attachment. Phg(4-OMe) = COc1ccc([C@H](N)C(=O)O)cc1; d(aIle) = CC[C@H](C)[C@@H](N)C(=O)O; d(aThr) = C[C@@H](O)[C@@H](N)C(=O)O; NMeF = CN[C@@H](Cc1ccccc1)C(=O)O; Isobutyryl = CC(C)C(=O)*

Columns and labels:
[1] = HPAF-II 24hr Apoptosis Induction qHTS against the NCATS CANVASS Library (AID 1347356)
Summary of the method: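 Using an 11-point qHTS format, HPAF-II cells in DMEM/10% FBS received compounds for 24 h; doxorubicin titration as control. Caspase-3/7 activity quantified by DEVD-luciferase luminescence.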

[2] = HEK293 18hr Apoptosis Induction qHTS against the NCATS CANVASS Library (AID 1347357)
Summary of the method: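 Cells seeded at 500/well in DMEM + 10% FBS. Compounds pinned, 11 concentrations. 18 h, 37 degrees C/5% CO2. Caspase-Glo 3/7 added, 15 min RT dark, luminescence read.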

[3] = HPAF-II 12hr Apoptosis Induction qHTS against the NCATS CANVASS Library (AID 1347358); also: potency is read from the fitted curve at half-maximal effect
Summary of the method: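 Twelve-hour compound exposure of HPAF-II cells in DMEM with 10% FBS, then luminescent Caspase-Glo 3/7 detection after 15 min at room temperature; doxorubicin control.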

[4] = HEK293 24hr Apoptosis Induction qHTS against the NCATS CANVASS Library (AID 1347359)
Summary of the method: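 HEK293 cells, 500 per well, exposed to an 11-point compound series for 24 hours at 37 degrees C. Caspase 3/7 activity read by Caspase-Glo luminescence (DEVD substrate) after 15 min at room temperature.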

[5] = HPAF-II 18hr Apoptosis Induction qHTS against the NCATS CANVASS Library (AID 1347360); also: potency is read from the fitted curve at half-maximal effect
Summary of the method: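 Seed HPAF-II cells at 500/well in DMEM + 10% FBS, pin-transfer compounds, incubate 18 hours at 37 degrees C/5% CO2, add Caspase-Glo 3/7 reagent, wait 15 min, read luminescence.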

[6] = HEK293 12hr Apoptosis Induction qHTS against the NCATS CANVASS Library (AID 1347361)
Summary of the method: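 Cells are seeded, dosed with an 11-point compound series and incubated 12 hours. Caspase-3/7 activity is detected by luminescent DEVD-substrate reagent after 15 minutes at room temperature.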

[7] = tested on: NAD(P)H diaphorase (Clostridium kluyveri); test: Diaphorse counterscreen qHTS: Assay Interference Panel against the NCATS CANVASS Library (AID 1347362); also: potency is read from the fitted curve at half-maximal effect
Summary of the method: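 Clostridium kluyveri diaphorase in PBS + 0.01% Tween-20 preincubated 15 min with compounds. Resazurin and NADH then added for 5 min at room temperature in the dark; resorufin fluorescence read (ex 525, em 598).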

[8] = KB-3-1 Cancer Cell Toxicity qHTS against the NCATS CANVASS Library (AID 1347366); also: nearly all actives have a fitted effect of over 75% in size; also: potency is read from the fitted curve at half-maximal effect
Summary of the method: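 Luminescence from CellTiter-Glo (10 min, room temperature) measured KB-3-1 viability after 72 hr compound exposure at 37C. Cells were seeded at 500/well and tested in an 11-point series.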

[9] = G06 Cancer Cell Toxicity qHTS against the NCATS CANVASS Library (AID 1347368); also: nearly all actives have a fitted effect of over 60% in size; also: potency is read from the fitted curve at half-maximal effect
Summary of the method: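 Quantitative HTS in G06 cells (dog glioma): 72 hr treatment, 11 concentrations, then ATP-based luminescent viability readout; bortezomib 0.1 nM–4.6 uM final as reference.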

[10] = MCF7 Cancer Cell Toxicity qHTS against the NCATS CANVASS Library (AID 1347369); also: potency is read from the fitted curve at half-maximal effect
Summary of the method: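 Cells seeded at 500/well, then compound pinned. Plates incubated 72 hr at 37C, 5% CO2. CellTiterGlo added; luminescence read.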

[11] = qHTS for ATAD5 Antagonist screened against the NCATS CANVASS Library (AID 1347370); also: nearly all actives have a fitted effect of over 65% in size; also: potency is read from the fitted curve at half-maximal effect
Summary of the method: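 HEK293T-ATAD5 luc reporter, 2000 cells/well; 5hr attach; cpd + 10 uM 5-FUrd; 16hr 37C, 5% CO2. Readouts: CellTiter-Fluor fluorescence (1hr), then Amplite luciferase luminescence (30min RT).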

[12] = J3T Cancer Cell Toxicity qHTS against the NCATS CANVASS Library (AID 1347371); also: potency is read from the fitted curve at half-maximal effect
Summary of the method: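 ATP-based cytotoxicity in canine J3T cells: 72 hr exposure at 37C, 11-point titration, CellTiterGlo luminescent detection.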

[13] = qHTS for Inflammasome Signaling Inhibitors: IL-1-beta AlphaLISA screen against the NCATS CANVASS Library (AID 1347379);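 also: human THP-1 cells primed with LPS then triggered with ATP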
Summary of the method: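 THP-1, 1 hr compound pre-incubation, then LPS 250 ng/mL + ATP 1.25 mM (final); 16 hr total with compound; IL-1B AlphaLISA, ex 680/em 615 nm; 11-point qHTS, up to 57.5 uM final.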

[14] = Inflammasome Signaling qHTS Counterscreen: IL-1-beta AlphaLISA counterscreen against the NCATS CANVASS Library (AID 1347381);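 also: cell-free check with purified IL-1β in medium and no THP-1 cells; series mostly up to about 57 µM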
Summary of the method: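 Here, no cellular stimulation occurs; compounds in an 11-point series meet 4 pg purified IL-1-beta directly. Bead-based AlphaLISA detection follows (1 h acceptor/antibody, then 30 min donor, dark, room temperature), with excitation at 680 nm.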

[15] = Cytotoxicity qHTS for assessment of Hepg2 cells membrane integrity screened against the NCATS CANVASS Library (AID 1347387)
Summary of the method: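 Membrane damage in HepG2 monolayers was estimated from released LDH, measured with CytoTox-ONE (ex 560/em 590 nm), after 5 hr treatment across 0.59 nM - 46 uM final.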

[16] = qHTS for activators of dead-cell proteases activity screened against the NCATS CANVASS Library (AID 1347392);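 also: luminescence from protease leaking out of membrane-damaged cells cleaving impermeant substrate; rising signal means more cytotoxicity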
Summary of the method: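 HepG2, 2000 cells/well, 18 h attach; cpd 11-pt, 5 h 37C 5% CO2; CytoTox-Glo (AAF-aminoluciferin) 15 min RT; luminescence read.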

[17] = Redox Reaction Profiling qHTS: Assay Interference Panel against the NCATS CANVASS Library (AID 1347401); also: potency is read from the fitted curve at half-maximal effect
Summary of the method: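 Fluorescence read-out (525 nm excitation, 598 nm emission) at time zero and after 15 min in the dark tracked resorufin formation. Mix: 5 uM resazurin, 200 uM DTT, HEPES pH 7.3 buffer with NaCl.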

[18] = target: Luciferin 4-monooxygenase (Photinus pyralis) (UniProt P08659); test: Firefly luciferase counterscreen qHTS: Assay Interference Panel against the NCATS CANVASS Library (AID 1347363); also: series mostly up to about 57 µM
Sequence of Luciferin 4-monooxygenase (Photinus pyralis) (P08659 whole entry, looked up): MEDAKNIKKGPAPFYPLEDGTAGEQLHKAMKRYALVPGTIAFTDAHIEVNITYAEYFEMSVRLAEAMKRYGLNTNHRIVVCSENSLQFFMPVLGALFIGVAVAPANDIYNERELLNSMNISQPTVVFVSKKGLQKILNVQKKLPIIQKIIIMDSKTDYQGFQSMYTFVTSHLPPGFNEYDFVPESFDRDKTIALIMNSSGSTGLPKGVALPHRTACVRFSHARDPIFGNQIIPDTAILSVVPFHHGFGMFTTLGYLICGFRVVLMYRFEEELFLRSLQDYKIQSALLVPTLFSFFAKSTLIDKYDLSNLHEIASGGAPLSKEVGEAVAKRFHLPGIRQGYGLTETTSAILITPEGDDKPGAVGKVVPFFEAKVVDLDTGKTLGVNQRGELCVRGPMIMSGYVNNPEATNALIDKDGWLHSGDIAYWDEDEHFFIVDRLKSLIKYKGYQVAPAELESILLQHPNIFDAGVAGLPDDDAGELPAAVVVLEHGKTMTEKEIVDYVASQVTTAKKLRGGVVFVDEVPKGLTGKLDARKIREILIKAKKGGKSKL
Summary of the method: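 Purified P. pyralis luciferase (0.04 ug/mL, 4x reagent) added to Tris-acetate buffer with 0.013 mM D-luciferin, 0.013 mM ATP and 13.3 mM Mg-acetate; compounds preincubated 15 min, then luminescence read after 5 min, RT.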

[19] = 10-beta competent E. coli microbial cell viability qHTS against the NCATS CANVASS Library (AID 1347376); also: series mostly up to about 46 µM
Summary of the method: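 Overnight 37C exposure of 10-beta E. coli (0.2 OD) to an 11-point concentration series; ATP-based luminescence after 20 min room-temperature reagent incubation; daunomycin as control.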

[20] = qHTS for H2AX Agonists against the NCATS CANVASS Library (AID 1347378);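 also: phospho-H2AX S139 level in CHO-K1 lysates by TR-FRET emission ratio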
Summary of the method: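 CHO-K1, 1000 cells/well, o/n 37C; cpd several conc, 3 hr 37C, 0.76% DMSO; lyse 30 min RT; cryptate anti-pH2AX(S139) + d2 anti-H2AX, 24 hr RT; HTRF 665/620.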

Measured: Potency

COc1cc2c(c(O)c1O)C(=O)c1c(coc1C)C2=O
active: [7] 4.31 µM | [9] 11.8 µM | [10] 7.39 µM | [12] 26.4 µM | [13] 24.3 µM | [17] 0.764 µM
inactive: [1] | [2] | [3] | [4] | [5] | [6] | [8] | [11] | [14] | [15] | [16]

CC(=O)O[C@H]1c2ccccc2-c2c3c(cc4c2[C@@H]1N(C(C)=O)CC4)OCO3
inactive: [1] | [2] | [3] | [4] | [5] | [6] | [7] | [18] | [8] | [9] | [10] | [11] | [12] | [19] | [20] | [13] | [14] | [15] | [16] | [17]

COc1cc2c(cc1OC)[C@@H](c1ccc3c(c1)OCO3)C(C)C(C)C2=O (stereo partly drawn)
active: [11] 26.3 µM
inactive: [1] | [2] | [3] | [4] | [5] | [6] | [7] | [18] | [10] | [12] | [19] | [20] | [13] | [14] | [15] | [16] | [17]

CC(C)=CCC[C@]12c3cc4c(cc3CC[C@@]1(C)[C@H](C)CC[C@@H]2O)[nH]c1ccccc14
inactive: [1] | [2] | [3] | [4] | [5] | [6] | [7] | [18] | [8] | [9] | [10] | [11] | [12] | [19] | [20] | [13] | [14] | [15] | [16] | [17]

CC[C@H](C)[C@H]1NC(=O)[C@@H](NC(=O)C(C)C)[C@@H](C)OC(=O)[C@H](COC(=O)CNC(C)=O)NC(=O)[C@@H]([C@@H](C)O)NC(=O)[C@H](Cc2ccccc2)N(C)C(=O)[C@H](c2ccc(OC)cc2)NC1=O (Isobutyryl-T[d(aIle)][Phg(4-OMe)][NMeF][d(aThr)]S([Gly-Ac]); ester 1-C)
inactive: [1] | [2] | [3] | [4] | [5] | [6] | [7] | [18] | [8] | [9] | [10] | [11] | [12] | [19] | [20] | [13] | [14] | [15] | [16] | [17]

COc1cc(/C=C/C(=O)OC[C@@H](Cc2ccc(O)c(OC)c2)[C@@H](COC(=O)/C=C/c2ccc(O)c(OC)c2)Cc2ccc(O)c(OC)c2)ccc1O
active: [3] 11.8 µM | [5] 8.33 µM | [8] 20.9 µM | [9] 14.8 µM | [11] 1.48 µM | [13] 15.3 µM
inactive: [7] | [18] | [12] | [19] | [20] | [14] | [17]
